This note sets out measurements from PubChem BioAssay AID651957 (The Scripps Research Institute Molecular Screening Center, 2012).

The whole screen tested about 370,000 compounds, of which about 620 (0.17%) were called active.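 The calls were made as follows: active = inhibition above the mean inhibition of all tested compounds plus 3 SD, set per campaign (cut at about 52% in these data); inactive = the rest.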 What follows is part of a selection rich in actives, with near analogues and random picks from the rest.

The target of the assay is Nuclear receptor coactivator 2 (Homo sapiens) (UniProt Q15596). In words: inhibition of GAL4-SRC2 driven luciferase reporter, primary screen, SRC2 inhibitor project, cell-based, luminescence (AID 651957).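 Also: 0% = DMSO treated cells and 100% = cells given Gossypol at 36 µM.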 The settings on record: HEK293 GAL4-SRC2 luciferase reporter, at 9 µM, stronger effect = higher value. On the technique in general: Reporter assays use an easily measured gene product as a stand-in for the process of interest.
Nuclear receptor coactivator 2 (Homo sapiens), sequence (Q15596 whole entry, looked up, the tested form may be a part): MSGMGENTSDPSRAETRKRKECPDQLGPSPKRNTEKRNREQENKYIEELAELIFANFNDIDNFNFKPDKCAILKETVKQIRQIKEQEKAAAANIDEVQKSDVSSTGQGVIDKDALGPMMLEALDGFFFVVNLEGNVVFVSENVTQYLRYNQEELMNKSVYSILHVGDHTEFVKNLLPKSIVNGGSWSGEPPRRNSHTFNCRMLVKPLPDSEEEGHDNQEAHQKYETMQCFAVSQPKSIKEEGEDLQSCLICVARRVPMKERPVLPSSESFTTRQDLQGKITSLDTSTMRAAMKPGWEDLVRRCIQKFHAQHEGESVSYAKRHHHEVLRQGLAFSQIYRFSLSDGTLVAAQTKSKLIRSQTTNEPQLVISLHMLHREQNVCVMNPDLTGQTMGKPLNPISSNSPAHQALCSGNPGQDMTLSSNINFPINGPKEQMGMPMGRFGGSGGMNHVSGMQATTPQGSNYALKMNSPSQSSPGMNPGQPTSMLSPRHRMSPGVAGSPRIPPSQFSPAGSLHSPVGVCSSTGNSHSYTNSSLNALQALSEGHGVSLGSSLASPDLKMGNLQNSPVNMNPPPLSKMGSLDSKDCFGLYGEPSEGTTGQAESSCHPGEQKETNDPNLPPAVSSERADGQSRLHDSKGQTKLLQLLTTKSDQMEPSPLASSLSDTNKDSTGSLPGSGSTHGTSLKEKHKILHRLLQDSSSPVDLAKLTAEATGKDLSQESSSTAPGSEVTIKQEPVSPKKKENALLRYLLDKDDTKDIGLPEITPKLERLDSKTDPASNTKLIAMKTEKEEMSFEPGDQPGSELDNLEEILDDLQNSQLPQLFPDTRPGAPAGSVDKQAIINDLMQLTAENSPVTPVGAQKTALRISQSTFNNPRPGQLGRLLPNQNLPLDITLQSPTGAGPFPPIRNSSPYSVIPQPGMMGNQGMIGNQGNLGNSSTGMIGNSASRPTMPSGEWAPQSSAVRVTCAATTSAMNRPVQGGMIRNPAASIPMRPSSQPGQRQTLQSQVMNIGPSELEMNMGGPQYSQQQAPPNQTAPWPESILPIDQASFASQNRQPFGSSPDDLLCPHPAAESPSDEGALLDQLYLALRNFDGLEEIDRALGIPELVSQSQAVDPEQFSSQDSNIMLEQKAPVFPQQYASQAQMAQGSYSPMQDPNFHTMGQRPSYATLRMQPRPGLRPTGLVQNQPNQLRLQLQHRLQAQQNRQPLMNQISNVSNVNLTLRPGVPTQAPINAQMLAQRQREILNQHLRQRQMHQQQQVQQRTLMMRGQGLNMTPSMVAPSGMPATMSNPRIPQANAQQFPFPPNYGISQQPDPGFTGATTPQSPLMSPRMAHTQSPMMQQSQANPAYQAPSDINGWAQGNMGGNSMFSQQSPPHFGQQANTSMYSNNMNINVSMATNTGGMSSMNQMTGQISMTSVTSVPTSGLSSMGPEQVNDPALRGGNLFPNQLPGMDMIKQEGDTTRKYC
A word on the inhibition: it is the relative decrease from the control value, in per cent. In the case of `CCC(C)(O)C(=O)OC1C(=O)OC2CC3C(C)=CC(=O)C(O)C3(C)C3C4(O)OCC23C1C(C)C4O` (stereo not given), the inhibition is 74.8% (active).
Regarding `Brc1ccc2c(c1)CNCc1cnnn1-2`, the inhibition is -46.2% (inactive).
In the case of `CC(C)n1c(=O)c(C=Nc2ccc(Br)cc2)c(O)n(Cc2ccco2)c1=O`, the inhibition was 8.44% (inactive).
As to `C[C@]12CC[C@H](O)C[C@H]1CC[C@@H]1C2CC[C@]2(C)[C@@H](C3=CC(=O)OC3)[C@@H](O)C[C@]12O` (stereo not given in full), the inhibition is 10.7% (inactive).
Turning to `Cc1ccccc1CCC[C@@H](CC1CCCCC1)CN(C)C(=O)Oc1ccccc1`, the inhibition is -0.22% (inactive).
For the compound `COP(=O)(Sc1ccccc1)C(Cc1ccccc1)NC(=O)OCc1ccccc1` (stereo not given), the inhibition is 2.58% (inactive).
`COC1C(O)C(C)OC(OC2CCC3(C=O)C(CCC4C3CCC3(C)C(C5=CC(=O)OC5)CCC43O)C2)C1O` (stereo not given): the inhibition is 55% (active).
Turning to `CCN1CCN(C(=O)Cc2coc3cc(C)cc(C)c23)CC1`, the inhibition is -5.27% (inactive).
For the compound `O=C(COc1ccc2ccccc2c1)N1CCN(Cc2ccncc2)CC1`, the inhibition is 9.05% (inactive).
Regarding `CC1([N+](=O)[O-])COP(=O)(Nc2ccc(F)cc2)OC1` (stereo not given), the inhibition is -54.9% (inactive).
